Bioassay records (PubChem)
Wnt bcat act – activates Wnt/beta-catenin signaling in a reporter cell assay; activator, plate reader; AID 743398; 300,000 compounds, 1.2% hits; activation, % at 9.35 µM; in the data active means activation above about 30%, passing the limit was not always enough; inconclusive means no clear call, values can overlap the other calls
miR122 inh – inhibitors of miR-122 in Huh7 cells; Huh7 miR-122 Renilla luciferase sensor, 48 h; neutral wells = 0, positive control = 100; activation (reporter increase), % at 12.5 µM; 340,000 compounds, 0.3% hits;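 active means mean replicate activation score at least 90 and every replicate individually at or above 90; inconclusive means only one of the two criteria met; inactive means neither criterion met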;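 further: higher luciferase means less miR-122 activity so hits act as miR-122 inhibitors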
Env fusion inh – HIV envelope-mediated fusion inhibition; HeLa-JRFL Env/CEM21 cell fusion, luciferase; inhibition, % at 12.3 µM; 360,000 compounds, 1.1% hits;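 active means mean replicate inhibition score of at least 50 and every replicate individually at or above 50; inconclusive means only one of the two criteria met; inactive means mean below 50 and not all replicates reaching 50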
MITF TRPM1 HTS – increases MITF-driven TRPM1 promoter luciferase signal | SK-MEL-5 TRPM1-promoter luciferase, 24 h; % of positive control, neutral wells = 0 | activation, % at 12.5 µM | 300,000 compounds, 0.75% hits | AID 588334;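 active means mean activation of at least 80% with every replicate also reaching 80%; inconclusive means mean reaches 80% but some replicate falls short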
esBAF inh – SWI/SNF esBAF complex inhibition | mouse ES cells, Bmi1-luciferase knock-in reporter, 24 h; 100% = twice the neutral-well signal | reporter increase, % at 12.5 µM | 350,000 compounds, 2% hits | AID 602393; in the data active means activation above about 40%; inconclusive means no clear call, values can overlap the other calls;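 further: a rise in the Bmi1 reporter signal indicates esBAF inhibition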
Of the large screens only hits and unclear results are named; the others gave an inactive call; [ ] = dose if it differs, or a comment. Compounds with a hit are over-represented: about 3.4% of the library has one in this group of screens.

C[C@@H]1CN([C@H](C)CO)C(=O)c2cc(NS(=O)(=O)c3ccc(Cl)cc3)ccc2O[C@@H](C)CCCCO[C@@H]1CN(C)S(=O)(=O)c1cccs1	none (no result: Wnt bcat act, MITF TRPM1 HTS)
CCS(=O)(=O)Nc1ccc2c(c1)C(=O)N(C)[C@H]1CC[C@@H](CC(=O)NCc3ccc(OC)cc3)O[C@H]1CO2	none (no result: Wnt bcat act, Env fusion inh, MITF TRPM1 HTS)
O=C(Nc1ccc(NC(=O)c2cccs2)cn1)c1ccccc1	Wnt bcat act 44, MITF TRPM1 HTS inconclusive (no result: miR122 inh, esBAF inh)
O=C(C[C@H]1CC[C@@H](NC(=O)c2cccc(F)c2)[C@H](CO)O1)NCc1ccc(Oc2ccccc2)cc1	Env fusion inh 69[16.7 µM] (no result: Wnt bcat act, miR122 inh, MITF TRPM1 HTS)
NC(=O)c1ccc(-c2noc(-c3cccc(Cl)c3)n2)cc1	Wnt bcat act 36, MITF TRPM1 HTS 125
Cc1c(N2C(=O)/C(=C\C3CC=CCC3)SC2=S)c(=O)n(-c2ccccc2)n1C (centres undefined)	esBAF inh 44
CCCCCCCNC(=O)C1(CC2CC(c3ccccc3)=NO2)CCN(C(=O)c2ccccc2)CC1 (centres undefined)	none
CN(C)c1ncnc2c1ncn2-c1ccccc1	esBAF inh 59
COCc1cn(CC[C@H]2CC[C@H](NC(=O)c3ccccc3)[C@H](CO)O2)nn1	none (no result: Wnt bcat act, miR122 inh, MITF TRPM1 HTS)
O=C(/C=C/c1ccco1)Nc1ccc2c(c1)OCO2	Wnt bcat act 33, MITF TRPM1 HTS 92 (no result: miR122 inh, esBAF inh)
O=S(=O)(c1ccc2c(c1)OCCO2)N1CCC(c2nc3ccc(Cl)cc3[nH]2)CC1	Env fusion inh 55.2 (no result: Wnt bcat act)
O=C(C[C@H]1CC[C@@H]2[C@H](COC[C@H](O)CN2C(=O)c2ccccc2)O1)NC1Cc2ccccc2C1	none (no result: Wnt bcat act, Env fusion inh, MITF TRPM1 HTS)
COc1ccc(OC(=O)N(C)C[C@@H]2OCc3ccccc3-c3ccccc3C(=O)N([C@@H](C)CO)C[C@@H]2C)cc1	none (no result: Wnt bcat act, miR122 inh, MITF TRPM1 HTS)
COc1ccccc1-c1ccc2c(c1)[C@H]1[C@H](CCN1S(=O)(=O)c1cccc(C)c1)[C@@H](CO)N2	none (no result: Wnt bcat act, Env fusion inh, MITF TRPM1 HTS)
COc1ccc(NS(=O)(=O)c2cc(NC(=O)c3ccc(=O)[nH]n3)ccc2C)cc1	miR122 inh 166
COc1ccc(-c2cn3cccc(C)c3n2)cc1Br	Wnt bcat act 35, esBAF inh 99
Cc1cc(C(=O)COC(=O)c2cc(Cl)ccc2N)c(C)n1Cc1ccco1	MITF TRPM1 HTS 106 (no result: miR122 inh, Env fusion inh, esBAF inh)
CCN(CC)CCN1C(=O)C(=O)/C(=C(/O)c2cnn(-c3ccccc3)c2C)C1c1ccc(C)o1 (centres undefined)	esBAF inh inconclusive (no result: Wnt bcat act, MITF TRPM1 HTS)
CC1(C)C(=O)C2(CCCCC2)C(=O)OC1c1cccn1-c1ccc([N+](=O)[O-])cc1 (centres undefined)	Env fusion inh 72.1 (no result: miR122 inh, esBAF inh)
COc1ccc(C2CC(c3ccc(Br)cc3)=NN2C(=S)Nc2ccccc2)cc1 (centres undefined)	esBAF inh 45
C[C@@H]1CCCCO[C@H](CN(C)Cc2ccccc2)[C@H](C)CN([C@H](C)CO)C(=O)c2cc(NS(=O)(=O)c3cn(C)cn3)ccc2O1	none (no result: Wnt bcat act, MITF TRPM1 HTS)
COC(=O)c1ccc2c(=O)n(CC3CCCO3)c(SCC(=O)Nc3ccccc3OC)nc2c1 (centres undefined)	miR122 inh 190 (no result: MITF TRPM1 HTS)
CCN(Cc1ccccc1)c1ccc(/C=C(\C#N)c2ccccn2)cc1	Wnt bcat act 96, MITF TRPM1 HTS 121, esBAF inh 77
CN(C)/C=N/c1sc2c(c1C#N)CCCC2	none
COc1ccc(C(=O)N2CCCC(c3ccccc3)C2)cc1 (centres undefined)	none (no result: Wnt bcat act, Env fusion inh)
CC(C)c1ccccc1NC(=O)c1ccc2ncsc2c1	none (no result: miR122 inh)
N#C[C@H]1[C@@H](c2ccc(-c3cccnc3)cc2)[C@@H](CO)N1C(=O)Nc1ccc(F)cc1	none (no result: Wnt bcat act, miR122 inh, Env fusion inh, MITF TRPM1 HTS)
C[C@H]1CCCCO[C@@H](CN(C)C(=O)Nc2ccc(F)cc2)[C@@H](C)CN([C@@H](C)CO)C(=O)c2cc(NC(=O)c3ccccc3)ccc2O1	none (no result: Wnt bcat act, MITF TRPM1 HTS)
Oc1[nH]c2ccccc2c1C=Nc1ccc2c(c1)OCO2	Wnt bcat act 39, MITF TRPM1 HTS inconclusive, esBAF inh 57
CN(Cc1cc2ccccc2[nH]c1=O)C(=O)COc1ccccc1	Wnt bcat act 50 (no result: miR122 inh, esBAF inh)
CCc1nc2ccc(C(=O)N3CCN(C(=O)c4ccco4)CC3)cn2c1N(C)C(=O)Nc1ccccc1OC	none (no result: MITF TRPM1 HTS)
COc1ccc(-c2csc(C(C)(O)c3ccccc3)n2)cc1 (centres undefined)	esBAF inh 59.9 (no result: MITF TRPM1 HTS)
C[C@@H]1CN([C@@H](C)CO)C(=O)c2cccc(NS(=O)(=O)c3cccs3)c2O[C@H]1CN(C)S(=O)(=O)c1ccccc1	none (no result: Wnt bcat act, Env fusion inh, MITF TRPM1 HTS)
O=C(Nc1ccc2c(c1)OCO2)c1ccc(=O)[nH]n1	none
Cc1ccsc1C1Nc2ccccc2-c2nc3ccccc3n21 (centres undefined)	none (no result: miR122 inh, esBAF inh)
COCC(=O)N(C)C[C@@H]1Oc2cc(C#CCC3CCCC3)ccc2S(=O)(=O)N([C@@H](C)CO)C[C@@H]1C	none (no result: Wnt bcat act, miR122 inh, MITF TRPM1 HTS)
CC1(c2ccccc2)NC(=O)N(CC#N)C1=O (centres undefined)	Wnt bcat act 36 (no result: esBAF inh)
C[C@H](CO)N1C[C@H](C)[C@@H](CN(C)Cc2cccnc2)Oc2cc(Br)ccc2S1(=O)=O	none (no result: Wnt bcat act, MITF TRPM1 HTS)
c1ccc(CCn2cccc2)nc1	Env fusion inh 59
Cc1ccccc1C(=O)Nc1cccc(-c2ccc(N3CCOCC3)nn2)c1	esBAF inh 59.8
C/C=C1\COC(C(=O)NCc2ccncc2)(C(F)(F)F)C=C1C=C1CCCCC1 (centres undefined)	none
CCCCn1c(NC(=O)c2ccco2)c(S(=O)(=O)c2ccc(C)cc2)c2nc3ccccc3nc21	none (no result: miR122 inh, esBAF inh)
COCC(=O)N1[C@H](CO)[C@H](c2ccccc2)[C@@H]1C#N	none (no result: Wnt bcat act, miR122 inh, MITF TRPM1 HTS)
CCCOC(=O)c1ccc(NC(=O)C2CCCO2)cc1 (centres undefined)	esBAF inh 50.2 (no result: Wnt bcat act, MITF TRPM1 HTS)
COc1cccc(NC(=O)CC(=O)c2ccccc2)c1	Wnt bcat act 33, esBAF inh inconclusive
CCOC(=O)C(=Cc1ccc(-n2ccnc2)cc1)C(=O)OCC	Wnt bcat act 56
C[C@H]1CCCCO[C@H](CN(C)C(=O)Nc2ccc(C(F)(F)F)cc2)[C@@H](C)CN([C@@H](C)CO)C(=O)c2cc(NC(=O)C3CCCCC3)ccc2O1	none (no result: Wnt bcat act, MITF TRPM1 HTS)
COc1ccc(-c2nnc(-c3cccnc3)o2)cc1	Wnt bcat act 36 (no result: MITF TRPM1 HTS)
Nc1ccc2ccccc2c1N=Nc1ccccc1	esBAF inh 43.5
COc1ccc(OC)c(Nc2cc(C)nc3nc(C)nn23)c1	miR122 inh 106.8
N#Cc1cccc(-c2ccc3c(c2)[C@@H]2[C@@H](CCN2C(=O)c2ccncc2)[C@@H](CO)N3)c1	esBAF inh 61 (no result: Wnt bcat act, Env fusion inh, MITF TRPM1 HTS)
COc1cccc(C(=O)N2C[C@H]3[C@@H](c4ccccc42)[C@H](CO)N3C(C)=O)c1	none (no result: Wnt bcat act, Env fusion inh, MITF TRPM1 HTS)
O=[N+]([O-])c1ccc(Cl)c(C2Nc3cccc4cccc(c34)N2)c1	Env fusion inh 58 (no result: MITF TRPM1 HTS)
CCCCCCCNC(=O)C1(CC2CC(c3ccccc3)=NO2)CCN(C(=O)OC(C)(C)C)CC1 (centres undefined)	esBAF inh 62
COc1ccc2c(c1)C(SCC(=O)NCCc1ccc(Cl)cc1)CC(C)(C)O2 (centres undefined)	Env fusion inh 63
CCCn1nnc(NC(=O)c2ccc(-c3ccccc3)cc2)n1	MITF TRPM1 HTS 92, esBAF inh 41 (no result: Env fusion inh)
C[C@H]1CN([C@@H](C)CO)C(=O)Cc2cc(NC(=O)c3ccncc3)ccc2O[C@H]1CN(C)Cc1ccc(-c2ccccc2)cc1	none (no result: Wnt bcat act, MITF TRPM1 HTS)
COc1ccc(CNC(=O)C[C@@H]2CC[C@@H](NC(=O)c3cccc(F)c3)[C@H](CO)O2)cc1	none (no result: Wnt bcat act, miR122 inh, MITF TRPM1 HTS)
NC(=O)CSc1nnc(NC(=O)C23CC4CC(CC(C4)C2)C3)s1	none (no result: Wnt bcat act, miR122 inh, Env fusion inh, esBAF inh)
Cc1ccc(OCCSc2ncnc3nc[nH]c23)cc1	MITF TRPM1 HTS 90 (no result: Wnt bcat act, Env fusion inh, esBAF inh)
Cc1ccc(C(=O)Cn2cnc3ccccc3c2=O)cc1C	esBAF inh 57 (no result: Env fusion inh)
COCCNC(=O)C[C@H]1C[C@H]2c3cc(NC(=O)Cc4ccncc4)ccc3O[C@H]2[C@H](CO)O1	none (no result: Wnt bcat act, MITF TRPM1 HTS)
CN1CCCN(C(=O)c2cc(-c3cccc4ccccc34)nc3ccccc23)CC1	Wnt bcat act 47
C(=N\Nc1nncc2ccccc12)/c1ccccn1	Env fusion inh 84.2
O=C(NCCN1CCCCC1)[C@H]1[C@H](CO)[C@H]2Cn3c(cccc3=O)[C@@H]1N2C(=O)C1CCCCC1	none (no result: Wnt bcat act, Env fusion inh, MITF TRPM1 HTS)
